PubChem BioAssay (NCATS)
Several values for one entry are separate records, joined by “and”; a condition that tells them apart may be missing. Equal values may be shown once. Records with an inconclusive call do not appear. Where a structure was tested more than once in an assay, its records may differ in their call. Activity calls are given as the source filed them. Unless noted, the call rests on the fitted dose curve; in most records, active means well fitted curve in the direction sought with a large enough effect; inconclusive means small, poorly fitted or top-dose-only effect, or another doubt; inactive means no such curve, though single readings can be large; an effect the other way counts as inactive or inconclusive.

Key:
[1] = tested on: CASKI; experiment: Primary qHTS to identify gynecologic anti-cancer compounds using libraries of approved drugs and bioactive compounds (AID 1345084); settings: Gynecologic cancer cell panel viability, ATPlite luminescence, 48 h; series mostly up to 57.5 µM; further: on the % scale 0 is the no-effect control and ±100 the full control effect; nearly all actives have a fitted effect of over 55% in size
Summary of the method: (§1)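 Cells, 1,000 per well, plated 16 h, then exposed 48 h at 37 C to compounds. Viability by ATPlite luminescence after 15 min at room temperature.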

[2] = tested on: Es-2; experiment: as above; settings: Gynecologic cancer cell panel viability, ATPlite luminescence, 48 h; series mostly up to 57.5 µM
Summary of the method: as §1

[3] = tested on: HeLa; experiment: as above; settings: Gynecologic cancer cell panel viability, ATPlite luminescence, 48 h; series mostly up to 57.5 µM
Summary of the method: as §1

[4] = tested on: Hek293T; experiment: as above; settings: Gynecologic cancer cell panel viability, ATPlite luminescence, 48 h, control line for the selectivity index; series mostly up to 57.5 µM
Summary of the method: as §1

[5] = tested on: JEG-3; experiment: as above; settings: Gynecologic cancer cell panel viability, ATPlite luminescence, 48 h; series mostly up to 57.5 µM
Summary of the method: as §1

[6] = tested on: OV90; experiment: as above; settings: Gynecologic cancer cell panel viability, ATPlite luminescence, 48 h; series mostly up to 57.5 µM
Summary of the method: as §1

[7] = tested on: PA-1; experiment: as above; settings: Gynecologic cancer cell panel viability, ATPlite luminescence, 48 h; series mostly up to 57.5 µM
Summary of the method: as §1

[8] = tested on: Tov-21-G; experiment: as above; settings: Gynecologic cancer cell panel viability, ATPlite luminescence, 48 h; series mostly up to 57.5 µM
Summary of the method: as §1

[9] = tested on: Tov112D; experiment: as above; settings: Gynecologic cancer cell panel viability, ATPlite luminescence, 48 h; series mostly up to 57.5 µM
Summary of the method: as §1

[10] = molecular target: Nuclear receptor subfamily 1 group I member 2 (Rattus norvegicus) (UniProt Q9R1A7); experiment: qHTS assay for small molecule activators of the rat pregnane X receptor (rPXR) signaling pathway (AID 651751; call rule not given here; further: 0% is about no effect); settings: rPXR reporter cells, luciferase (One-Glo), 24 h
[11] = qHTS assay to identify inhibitors of the type 1 interferon - major histocompatibility complex class I in skeletal muscle: Counter screen cell viability and HiBit confirmation (AID 1347412); settings: iHSKM muscle cells + IFN-b, HiBiT or CellTiter-Glo, 24 h; Viability; at 45.9 µM (top of the series); further: on the % scale 0 is the no-effect control and ±100 the full control effect; nearly all actives have a fitted effect of over 60% in size
Summary of the method: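 Duplicate plates, pinned identically: one read for HiBiT-tagged endogenous HLA-B luminescence, the other for ATP-content viability via CellTiter Glo. Cells were genome-engineered human myoblasts given 4 ng/ml IFN-b; compounds 12-pt, 1:3 from 46 uM final; 24 hr exposure.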

[12] = Drug repurposing screens with cells derived from glioblastoma tumor samples (AID 1345199); settings: GBM patient neurospheres viability, ATP luminescence, 48 h; further: nearly all actives have a fitted effect of over 40% in size; further: potency means the concentration at half of the fitted maximal effect; on activity, negative = cell killing: on the % scale 0 is the no-effect control and ±100 the full control effect
Summary of the method: (§2)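 Primary testing used CD133+ neurospheres from four GBM patients, seven concentrations, 48 h exposure and ATP-based viability; confirmation added three slower-growing patient lines.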

[13] = tested on: astro; experiment: as above; settings: viability, ATP luminescence, 48 h; series mostly up to 45.9 µM
Summary of the method: as §2

[14] = at 45.9 µM (top of the series), tumour line B
[15] = at 45.9 µM (top of the series), tumour line D
[16] = at 46 µM (top of the series), tumour line A
[17] = at 46.1 µM (top of the series), tumour line C

Sequence of Nuclear receptor subfamily 1 group I member 2 (Rattus norvegicus) (Q9R1A7 whole entry, looked up): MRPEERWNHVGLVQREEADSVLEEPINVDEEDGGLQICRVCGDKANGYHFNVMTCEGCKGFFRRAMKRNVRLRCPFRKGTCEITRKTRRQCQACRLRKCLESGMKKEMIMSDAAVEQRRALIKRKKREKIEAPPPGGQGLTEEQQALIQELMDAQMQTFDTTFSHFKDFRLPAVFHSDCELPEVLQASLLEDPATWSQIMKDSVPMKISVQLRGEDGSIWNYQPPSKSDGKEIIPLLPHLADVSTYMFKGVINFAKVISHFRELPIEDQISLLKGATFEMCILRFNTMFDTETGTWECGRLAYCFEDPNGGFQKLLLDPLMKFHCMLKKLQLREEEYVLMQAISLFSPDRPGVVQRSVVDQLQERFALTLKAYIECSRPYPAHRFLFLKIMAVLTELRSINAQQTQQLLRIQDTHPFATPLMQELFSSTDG

O=C(Nc1ccc2c(c1)CCN(Cc1ncn[nH]1)C2)c1ccccc1-c1ccc(C(F)(F)F)cc1
inactive: Potency [1] | Potency [2] | Potency [3] | Potency [4] | Potency [5] | Potency [6] | Potency [7] | Potency [8] | Potency [9]

CC(C)NCC(O)COc1cccc2ccccc12 (stereo not drawn)
inactive: max response [10] 2% and 7.81%

CN1CCC[C@H]1c1cccnc1
inactive: max response [10] 4.53% and 0.248%

O=C(NOCC1CC1)c1cc(Br)c(F)c(F)c1Nc1ccc(I)cc1Cl
inactive: activity change, negative = inhibition [11] -18.5%

O=C(O)COc1ccc(C(=O)c2cccs2)c(Cl)c1Cl
inactive: activity, negative = cell killing [12, 14] -12.4% and -10% | activity, negative = cell killing [12, 15] -10.2% and 1.54% | activity, negative = cell killing [12, 16] -22.1% and -29.6% | activity, negative = cell killing [12, 17] -20.3% and -8.25% | Potency [13]

N=c1ccn2c(n1)O[C@H]1[C@H](O)[C@@H](CO)O[C@H]12
inactive: activity, negative = cell killing [12, 15] -31.3% | activity, negative = cell killing [12, 17] -5.87% | Potency [13]

CC[C@H]1OC(=O)[C@H](C)[C@@H](O[C@H]2C[C@@](C)(OC)[C@@H](O)[C@H](C)O2)[C@H](C)[C@@H](O[C@@H]2O[C@H](C)C[C@H](N(C)C)[C@H]2O)[C@](C)(O)C[C@@H](C)C(=O)[C@H](C)[C@@H](O)[C@]1(C)O
inactive: activity, negative = cell killing [12, 14] -22.6% and -12% | activity, negative = cell killing [12, 15] -9.85% and -27.5% | activity, negative = cell killing [12, 17] -1.15% and -24.2% | Potency [13]

C[S+](CC[C@H](N)C(=O)O)C[C@H]1O[C@@H](n2cnc3c(N)ncnc32)[C@H](O)[C@@H]1O (stereo partly drawn)
inactive: activity, negative = cell killing [12, 14] 4.03% and -13.3% | activity, negative = cell killing [12, 15] -4.97% and -8.65% | activity, negative = cell killing [12, 17] -29.2% and -23.1% | Potency [13]
active: Potency ([12]; tumour line A) 7.08 µM

CCCCCC[C@@H](O)C/C=C\CCCCCCCC(=O)O
inactive: activity, negative = cell killing [12, 15] -4.78% and -10.9% | activity, negative = cell killing [12, 16] -28% | activity, negative = cell killing [12, 17] -19.3% and -4.11% | Potency [13]
active: Potency ([12]; tumour line A) 20 µM

C[N+](C)(C)CCOP(=O)(O)OP(=O)([O-])OC[C@H]1O[C@@H](n2ccc(N)nc2=O)[C@H](O)[C@@H]1O
inactive: activity, negative = cell killing [12, 14] -6.25% and -7.43% | activity, negative = cell killing [12, 15] -2.69% and -5.13% | activity, negative = cell killing [12, 16] -13.9% | activity, negative = cell killing [12, 17] -5.84% and 8.06%
